Screen size: about 48,000 compounds; about 13,000 (27%) showed an effect of 50% or more. The list shows a part of the results.
The molecules below were run on Wolbachia pipientis (assay: Anti-Wolbachia Cell-Based Screen). Conditions: 5 µM.
Format: functional
Set-up: scale not given: in the data most compounds retested in dose-response had high values

Row | Structure (SMILES) | Percent Effect
1 | CC(=O)NCc1ccc(C(=O)N2CCCC2c2cnn(C)c2)o1 (configuration not stated) | 4.332%
2 | CN(C)CCOc1ccc(CNC(=O)c2cccc(Cl)c2Cl)cc1 | 13.68%
3 | Cc1nc(C)n(C2CCCN(C(=O)Cc3cn4ccccc4n3)C2)n1 (configuration not stated) | 141.6%
4 | COc1ccc(C(C(=O)O)N2CCC(O)(c3cccnc3)CC2)cc1F (configuration not stated) | -17.65%
5 | CCNc1cc2c(nn1)CCN(C(=O)c1c(C)noc1C)C2 | 134.6%
6 | CN(CCc1ccccc1)Cc1cc(C(=O)N2CCN(C)C(=O)C2)no1 | 103.8%
7 | Cn1cccc1C(=O)N1CCCC2(CCCN2S(C)(=O)=O)C1 (configuration not stated) | 2.477%
8 | COCC(C)NC(=O)NCCc1cccc(OC)c1O (configuration not stated) | -7.103%
9 | Cc1nc(-c2cn(CCN)nn2)n(-c2ccc(C(F)(F)F)cc2)n1 | -70.01%
10 | O=C(c1cnc[nH]1)N1CCC(Oc2cccnc2)CC1 | -5.216%
11 | O=C(O)c1ccc(S(=O)(=O)Nc2ccccc2F)c(F)c1 | -2.05%
12 | CC(=O)NCCCc1ncnn1-c1cccc(Cl)c1 | -6.102%
13 | Cc1cc(=O)[nH]c(NCCNC(=O)c2ccccc2N2CCCC2)n1 | 13.63%
14 | Cc1nc(C)c(CN2CCOC(CNc3cccnn3)C2)s1 (configuration not stated) | 87.52%
15 | O=C(CCN1CCOCC1)NC(Cc1ccsc1)c1nccs1 (configuration not stated) | 146.7%
16 | CCN(CCNC(=O)c1ccccc1Br)C1CC1 | -1.027%
17 | CN(Cc1ccc(CCC(C)(C)O)cc1)Cc1cccc(O)c1 | -7.089%
18 | CCc1nsc(N2CCOC3(CCCC3)C2)n1 | 2.616%
19 | Cn1ncc2c(NCC3CCS(=O)(=O)C3)nc(C3CCCC3)nc21 (configuration not stated) | -5.604%
20 | CC(SCc1cc(Br)cc2cccnc12)C(N)=O (configuration not stated) | -22.01%
21 | Cc1cc(C)nc(NC2CC(=O)N(C)C2)n1 (configuration not stated) | -15.96%
22 | CCOCC1c2c(cnn2CC2CC2)CCN1Cc1nccs1.O=C(O)C(F)(F)F.O=C(O)C(F)(F)F (configuration not stated) | 115.2%
23 | CCCc1nnc(NCCc2noc(C3CC3)n2)o1 | 133.3%

Row | Structure (SMILES) | Percent Effect
24 | O=C(CN1CCN(c2ccc3nncn3n2)CC1)NC1CCCCC1 | 14.04%
25 | COCCOc1cc(C(=O)N2CC(C)c3ccccc32)ccn1 (configuration not stated) | -1.249%
26 | O=C(NCCn1nc2ccccn2c1=O)c1cc[nH]n1 | 8.097%
27 | COC(=O)[C@H]1C[C@@H](O)CCN1S(=O)(=O)c1cc(C)c(Cl)cc1C | -11.31%
28 | O=C(NCC(O)c1ccoc1)Nc1c(F)cccc1F (configuration not stated) | 35.5%
29 | Cc1nn(C)c(Cl)c1C1CCCN1C(=O)c1cc[nH]n1 (configuration not stated) | -2.963%
30 | CCOc1ccc(C(=O)CCC(=O)NCc2cncn2CC)cc1C | -8.028%
31 | CCC(CNS(C)(=O)=O)Oc1ccccc1C (configuration not stated) | 8.016%
32 | O=C1CCCN1Cc1ncn2c1CN(C(=O)NC1CCCCC1)CCC2 | 133.6%
33 | Cc1ccccc1CN1CCOC(c2nccc(CN(C)C)n2)C1 (configuration not stated) | 127.2%
34 | O=C(C1CC1)N1CCc2c(ncnc2NCCc2nc3c(s2)CCC3)C1 | 7.369%
35 | Cc1cc(C)n(CC2CCCCN2C(=O)c2ccc3nncn3c2)n1 (configuration not stated) | 3.82%
36 | CC(C)O[C@@H]1CC[C@H]2[C@H]1OCCN2C(=O)c1nn(C)c2ccccc12 | 112.4%
37 | CC(=O)N(Cc1c(F)cccc1F)C1CCCC1 | -1.576%
38 | COC[C@]1(O)CCN(C(=O)c2cccc(CN(C)C)c2)CC1(C)C | 2.502%
39 | CCN1Cc2nc(OC)c(CNC(=O)C3CCS(=O)(=O)CC3)cc2C1=O | 82.23%
40 | CC(C)CN1CCN(Cc2nc3c(s2)CCCC3)[C@H]2CS(=O)(=O)C[C@H]21 | -7.173%
41 | CN(CCC#N)C(=O)CN1CCCC1c1ccsc1 (configuration not stated) | 1.248%
42 | Cc1cccc(-c2nccnc2C2CCN(C)CC2)c1C | 64.83%
43 | NC(=O)c1ccc(N2CCN(Cc3cccc4nsnc34)CC2)nc1 | -18.45%
44 | CC1CN(Cc2cccc(C#N)c2)CCN1c1ccc2nncn2n1 (configuration not stated) | -2.779%
45 | CN(Cc1cc(-c2ccccc2)no1)Cc1nccn1C | 8.065%
46 | Cc1nc(CNC(C(=O)N2CCOCC2)c2ccccc2)cs1 (configuration not stated) | -4.254%

Row | Structure (SMILES) | Percent Effect
47 | N#Cc1ccc(CN2CC3(CCCCN3c3cccnc3)CC2=O)cc1.O=C(O)C(F)(F)F (configuration not stated) | -4.907%
48 | NC(=O)c1csc(C(=O)N2CCCC(n3ccnc3)C2)c1 (configuration not stated) | 4.502%
49 | Cc1nc(-c2cccc(C(=O)O)c2)cc(C2CCCN(C(C)C)C2)n1 (configuration not stated) | 109.5%
50 | COc1ccc(NC(=O)N2CCOCC(CN(C)C)C2)c(C)c1 (configuration not stated) | -4.922%
51 | CC(CCN1CCCn2nc(CNS(C)(=O)=O)cc2C1)c1ccccc1 (configuration not stated) | 111.7%
52 | Cc1cc(C)n(-c2cncc(N3CCC(C(=O)N(C)C)CC3)n2)n1 | -4.811%
53 | Cc1nc2cc(C(=O)N3C[C@@H](C(=O)O)[C@H](c4ccncc4)C3)ccc2[nH]1 | -0.783%
54 | Cc1noc(C)c1CN1CC[C@H]2OCC[C@@H](C(=O)NCC3CC3)[C@@H]2C1.O=C(O)C(F)(F)F | -16.42%
55 | Cc1nn(C)c(C)c1C1CCCN1Cc1nc2ccccc2o1 (configuration not stated) | 33.14%
56 | O=C([C@H]1C[C@H]2OCC[C@H]2N(C(=O)c2cnccn2)C1)N1CCCCO1 | -3.887%
57 | O=C(O)C(F)(F)F.O=C(O)C(F)(F)F.c1cnc(N2CCC3(CCN(CC4CC4)CC3)CC2)nc1 | -4.913%
58 | CC(=O)c1cnc(NCCN2CCCC2)nc1C | 107.9%
59 | CC(C)CS(=O)(=O)N1CCC2(CC1)CCn1c(-c3cnn(C)c3)cnc12 | 2.953%
60 | Cc1cc(NC(=O)N2CCCC(O)C2)nn1-c1ccccc1Cl (configuration not stated) | -23.68%
61 | Cc1cnn(C2CCCN(C(=O)c3cccc(Cn4ccnc4)c3)C2)c1 (configuration not stated) | 6.448%
62 | Cc1cccc(O[C@H]2COCCN(C3CCC3)C2)n1 | 0.8237%
63 | CC(=O)NCC(=O)N1CCn2cc(CN3CCN(C)CC3)nc2C1.O=C(O)C(F)(F)F.O=C(O)C(F)(F)F | -9.16%
64 | COC(=O)NCc1cc2n(n1)CCCN(C(C)=O)C2 | 17.7%
65 | CCCc1nc(C)c(CN2CC3(CCOC3)CCC2=O)s1 (configuration not stated) | -4.631%
66 | Cc1cc(N2CCC(Cc3cnccn3)C2)ncn1 (configuration not stated) | 100.8%
67 | Cc1cnc(CN2CCOC(CNc3cccnn3)C2)cn1 (configuration not stated) | 0.4879%
